# From PubChem BioAssay (NCATS)
# Records with an inconclusive call do not appear. Unmarked numbers belong to inactive results. The source made the active and inactive calls. Calls come from the whole dose curve; as a rule, active = well fitted curve in the direction sought with a large enough effect; inconclusive = small, poorly fitted or top-dose-only effect, or another doubt; inactive = no such curve, though single readings can be large; an effect the other way counts as inactive or inconclusive.
# System: Tov112D
# Experiment: Primary qHTS to identify gynecologic anti-cancer compounds using libraries of approved drugs and bioactive compounds (AID 1345084); note: nearly all actives have a fitted effect of over 55% in size; note: potency is the fitted concentration of half-maximal effect
# Details: Gynecologic cancer cell panel viability, ATPlite luminescence, 48 h; series mostly up to 57.5 µM; activity change, negative = cytotoxicity: at the top concentration
# How it was run: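 Measured: luminescence after ATPlite addition (15 min, RT). Exposure: 48 h, 37 C, 5% CO2.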
# % is set by controls: 0 for no effect and ±100 for the full control effect.
Structure (SMILES),"activity change, negative = cytotoxicity",Potency
O=C(N[C@H]1CN2CCC1CC2)c1ccc(Cl)cc1,-0.418%,–
CCC(=O)O[C@@H]1C=C2CCC3C(CCC4(C)C3CC[C@@H]4OC(=O)CC)C2CC1 (stereo partly specified),4.99%,–
Cc1ccccc1-n1c(Cn2cnc3c(N)ncnc32)nc2cccc(C)c2c1=O,-2.3%,–
CC1=C(C(=O)O)N2C(=O)[C@@H](N)[C@H]2SC1,6.02% [at 25.3 µM],–
O=C1C=CC[C@@H]2[C@H]3CCCN4CCC[C@@H](CN12)[C@@H]34,4.89%,–
O=C1C(I)=CC(=C(c2cc(I)c(O)c(I)c2)c2ccccc2C(=O)O)C=C1I,3.88%,–
Nc1ccc(Cl)cc1N,-7.37% [at 116 µM],–
Cc1ccccc1-n1c(Cn2ncc3c(N)ncnc32)nc2cccc(C)c2c1=O,17.9%,–
CC(C)N(CCNC(=O)CN1CCCC1=O)C(C)C,0.88%,–
COC1=C[C@@H]2[C@@H]3Cc4ccc(OC)c(O)c4[C@]2(CCN3C)CC1=O,-1.78%,–
CC(=O)NCCc1c[nH]c2ccccc12,1.43%,–
S=C(NC1CCCCC1)N1CCC(c2cnc[nH]2)CC1,-2.18%,–
CCNC(=O)CC1N=C(c2ccc(Cl)cc2)c2cc(OC)ccc2-n2c(C)nnc21 (stereo unspecified),6.32%,–
C=CCC1=C(C)C(OC(=O)C2C(C=C(C)C)C2(C)C)CC1=O (stereo unspecified),-10.1% [at 116 µM],–
CCNC(=O)C[C@@H]1N=C(c2ccc(Cl)cc2)c2cc(OC)ccc2-n2c(C)nnc21,-30.4%,–
CCc1c(C(=O)C(N)=O)c2c(OCC(=O)O)cccc2n1Cc1ccccc1,-7.5%,–
Fc1cc(Br)ccc1CBr,4.31%,–
CC(N[C@H]1C[C@H]1c1ccccc1)c1ccc2c(c1)OCCO2 (stereo partly specified),2.45%,–

Structure (SMILES),"activity change, negative = cytotoxicity",Potency
CC[N+]1(CCOC(=O)C(O)(c2ccccc2)c2ccccc2)CCCCC1,-7.3%,–
O=S(=O)(c1ccc(Cl)cc1)c1ccc(Cl)cc1,-14.1% [at 116 µM],–
Cc1c(C(=O)Nc2cccc(C(F)(F)F)c2)cc(-c2ccccc2)n1CCCN1CCOCC1,-1.67%,–
O=C(N[C@@H](COc1ccc2[nH]c(=O)[nH]c2c1)c1ccccc1)c1cccn(Cc2ccc(F)c(F)c2)c1=O,-1.32%,–
O=C(Oc1ccc([N+](=O)[O-])cc1)N1CCC(C(O)(c2ccc3c(c2)OCO3)c2ccc3c(c2)OCO3)CC1,1.88%,–
CN1CCN(c2ccc([N+](=O)[O-])c3no[n+]([O-])c23)CC1,5.92%,–
CCN(CC)C(=O)c1ccc(C2=CC3(CCNCC3)Oc3cccc(O)c32)cc1,9.43%,–
CC(=O)N(C)c1cccc(-c2ccnc3c(C(=O)c4cccs4)cnn23)c1,-1.85%,–
CC(C)NCC(O)c1ccc([N+](=O)[O-])cc1 (stereo unspecified),3.81%,–
CCOC(=O)Nc1ccc(NCc2ccc(F)cc2)cc1N,11.7%,–
COc1ccc(C(c2ccc(OC)cc2)C(Cl)(Cl)Cl)cc1,-11.7% [at 116 µM],–
CC(Cc1ccc(O)cc1)NCC(O)c1cc(O)cc(O)c1 (stereo unspecified),-2.93%,–
O=C(O)CNC(=O)c1c(O)c2ccccc2n(Cc2ccccc2)c1=O,6.32%,–
CC(=O)Nc1ccc(OC[C@](C)(O)C(=O)Nc2ccc([N+](=O)[O-])c(C(F)(F)F)c2)cc1,9.74%,–
O=C(Oc1ccc([N+](=O)[O-])cc1)N1CCN(Cc2cccc(Oc3ccccc3)c2)CC1,-1.21%,–
COCCOCCO,7.33% [at 116 µM],–
O=C(NCC1CCOCC1)c1cnc(Nc2ccc(Cl)cc2Cl)nc1C(F)(F)F,-0.378%,–
CC1(N2CCC(n3c([C@@H]4CCCNC4)nc4ccccc43)CC2)CCCCCCC1,–,22.4 µM (active)

# System: not listed separately
# Experiment: Drug repurposing screens with cells derived from glioblastoma tumor samples (AID 1345199); note: nearly all actives have a fitted effect of over 40% in size
# Details: GBM patient neurospheres viability, ATP luminescence, 48 h; Potency: tumour line A unless noted; series mostly up to 45.9 µM; activity, negative = cell killing: at the top concentration
# How it was run: (§1)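 Four patient lines of CD133+ GBM neurospheres were screened at several concentrations; hits were retested in those lines plus three slower-growing GBM lines, using 48-hour treatment and ATP-based viability.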
Structure (SMILES),Potency,"activity, negative = cell killing"
O=C1C(I)=CC(=C(c2cc(I)c(O)c(I)c2)c2ccccc2C(=O)O)C=C1I,inactive,–
CC[N+]1(CCOC(=O)C(O)(c2ccccc2)c2ccccc2)CCCCC1,inactive,–
O=S(=O)(c1ccc(Cl)cc1)c1ccc(Cl)cc1,–,"-28.8% [at 91.6 µM, tumour line B]"
CC(C)NCC(O)c1ccc([N+](=O)[O-])cc1 (stereo unspecified),inactive,–
CC(Cc1ccc(O)cc1)NCC(O)c1cc(O)cc(O)c1 (stereo unspecified),inactive,–
COCCOCCO,inactive,–

# System: astro
# Experiment: as above
# Details: viability, ATP luminescence, 48 h; series mostly up to 45.9 µM; activity, negative = cell killing: at the top concentration
# How it was run: as §1
row,Structure (SMILES),"activity, negative = cell killing"
1,CC[N+]1(CCOC(=O)C(O)(c2ccccc2)c2ccccc2)CCCCC1,-7.72%
2,O=S(=O)(c1ccc(Cl)cc1)c1ccc(Cl)cc1,-24.9% [at 91.6 µM]
3,CC(C)NCC(O)c1ccc([N+](=O)[O-])cc1 (stereo unspecified),-16.1%
4,CC(Cc1ccc(O)cc1)NCC(O)c1cc(O)cc(O)c1 (stereo unspecified),-19.4%
